Data reported in the supplement of paper PMC8726507.
A number with no mark means an inactive call.

The molecules below were run on Plasmodium falciparum NF54-HGL (transmission to Anopheles stephensi) (assay: percentage of barcode signal found in uninfected mosquitoes (transmission-blocking activity); higher = stronger blocking of transmission to mosquito, active = 80 or more). Settings: 20 µM; gametocyte preincubation time 24 h; readout time post-feed 8 days.
Protocol: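 The mixture was fed to Anopheles stephensi in 96-well plates as blood meals tagged with DNA-barcoded Asaia bacteria. Eight days later, mosquitoes were classed infected or uninfected by luminescence (mean + 5 SD of unfed controls). Barcodes were quantified by Luminex MagPlex-TAG in the pooled uninfected and infected Asaia cultures, background-corrected, and the score is % of barcode signal in uninfected mosquitoes = 100*Iu/(Iu+Ii).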

| SMILES | percentage of barcode signal found in uninfected mosquitoes |
| --- | --- |
| CNc1cc(C)nc(C2CN(C(=O)c3n[nH]c4ccccc34)CCO2)c1 (stereo not given) | 35.5% |
| Cc1cc(NCCc2ccccc2)nc(NC(=N)Nc2ccc(Cl)cc2)n1 | 75.8% |
| NC(=O)c1cc(Br)ccc1OCCOc1ccccc1 | 0.0693% |
| O=C(Nc1cnc2ccccc2c1)c1cccc(-n2cnnn2)c1 | 21.3% |
| CCOc1ccc(OCC(=O)Nc2cc(C)cc(C)c2)cc1 | 17.5% |
| CC(=O)N1CCc2cc3nc(C)cc(C)c3cc21 | 5.33% |
| OCc1ccc(-c2cncc(Nc3cccc(Cl)c3)c2)cc1 | 4.28% |
| O=C(Nc1ccccc1)c1ccc(-c2cc3ccncc3cc2OC2CCNCC2)s1 | 82.7% (active) |
| Cc1cc(OCC(=O)NCc2ccccc2)c2cc(Br)ccc2n1 | 0.13% |
| CC(=O)NCC1CN(c2ccc(-c3ccc(CO)cc3)c(F)c2)C(=O)O1 (stereo not given) | 30.3% |
| CC(C)(C)c1cnc(NC(=O)c2ccccc2O)s1 | 21.3% |
| c1ccc(Oc2ccc(-c3cc(N4CCOCC4)[nH]n3)cc2)cc1 | 1.03% |
| COc1ccc(Cn2cnc3c(-c4ccco4)nc(Cl)nc32)cc1 | 21.6% |
| Cc1ccc2nc(C)c(-c3ccn(Cc4ccccc4)n3)n2c1 | 71.6% |
| COc1cccc(NC(=O)c2c(NC(=O)c3cccnc3)sc3c2CCC3)c1 | 34.2% |
